Screens deposited in PubChem BioAssay by National Center for Advancing Translational Sciences (NCATS).
Marburg entry inh – Marburg virus entry inhibition; Marburg virus pseudotyped entry inhibition, cell reporter; AID 540276; Potency, µM (top dose mostly 37.8 µM), without a hit: at the top dose activity change, negative = inhibition, most hits filed as inhibitors; hit rate 1.8% among 300,000; calls by dose curve; tested in HEK293 cells; note: potency is the fitted concentration of half-maximal effect
FMDV antiviral – foot and mouth disease virus antiviral activity | FMDV antiviral cell-based qHTS | hit rate 1.2% among 410,000 | Potency, µM (series often up to 57.9 µM), for the others: top-dose activity change, negative = inhibition, most hits filed as inhibitors; calls by dose curve; tested in HEK293T cells; note: read-out not given here; potency is the fitted concentration of half-maximal effect; nearly all actives have a fitted effect of over 45% in size
LASV entry inh – blocks Lassa virus binding to or entry into cells. Lassa virus pseudotype entry inhibition, cell reporter. Potency, µM (highest dose often 37.9 µM), for inactives: at the top dose activity change, negative = inhibition, most hits filed as inhibitors. hit rate 1.2% among 300,000; calls by dose curve; tested in HEK293 cells; note: potency is the fitted concentration of half-maximal effect; nearly all actives have a fitted effect of over 50% in size
HCV inh – inhibitors of hepatitis C virus infection; Huh7.5.1 HCVcc-Cre infection, luciferase reporter, 44 h; hit rate 3.4% among 340,000; AID 651820; Potency, µM (series often up to 41.8 µM), inactives show top-dose activity change, negative = inhibition, hits mostly inhibitors; active = well fitted inhibition curve with a large enough effect; inconclusive = small, poorly fitted or top-dose-only effect, or another doubt; inactive = no such curve, though single readings can be large or run the other way; note: potency is the fitted concentration of half-maximal effect
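Seed cells (1,000/well) for 4 h; treat with compound and infect with HCVcc-Cre, moi about 0.5. Incubate 44 h, then detect luciferase activity.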
HCMV inh – human cytomegalovirus inhibition | HFF cells, HCMV-luciferase reporter, 72 h; hits give low values | activity change, negative = inhibition, % at 57.5 µM | hit rate 4.5% among 410,000 | AID 1259415; in the data active = activity change below about -60%; inconclusive = no clear call, values can overlap the other calls; inactive = above about -39%
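Steps: HFFs plated, 16 h 37C; compounds added; HCMV-luciferase added to MOI 1 PFU/cell; 72 h 37C; OneGlo reagent, 5 min room temperature; luminescence read, normalized to controls.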
The depositor's hits bear a star; ? = inconclusive; nt = no result given; + = active, no number; ! = a repeat was not active; [ ] = another dose, or the depositor's remark. An excerpt weighted towards active compounds, which were near 7.9% of everything screened. % is set by controls: 0 for no effect and ±100 for the full control effect.

SMILES	Marburg entry inh	FMDV antiviral	LASV entry inh	HCV inh	HCMV inh
Cc1ccc(N(CC(=O)N2CC(=O)Nc3ccccc32)S(=O)(=O)c2ccc3c(c2)OCCO3)cc1	7%	5%	?	9%	-63*
C=CCn1c(O)c(N=NC(=S)Nc2ccccc2F)c2ccccc21	nt	-18%	nt	10µM*	-93*
Cc1[nH]c2ccc3ncccc3c2c1C	11%	28%	?	11µM*	-3
Cc1cccc(Nc2nc(N)c([N+](=O)[O-])c(NCCO)n2)c1	nt	9%	nt	-2%	-8
C[C@H]1C(C(=O)N2CCCC2)=Cc2[nH]c(=O)[nH]c2C=C1c1ccccc1	18%[14.2 µM]	nt	nt	nt	nt
CCc1cccc(CC)c1NC(=O)C1CN(S(=O)(=O)c2ccccc2)CCN1S(=O)(=O)c1ccccc1 (configuration not stated)	?	-9%	-23%	13µM*	-35
COc1cc(/C=C2\COC/C(=C\c3cc(OC)c(OC)c(OC)c3)C2=O)cc(OC)c1OC	?	3.5µM*	?	1µM*	-98*
COC(=O)c1c(-c2ccc(C)cc2)csc1NC(=O)Cc1ccc(OC)c(OC)c1	?	?	?	?	-65*
COc1ccc(CNC(C)C23CC4CC(CC(C4)C2)C3)c(OC)c1OC (configuration not stated)	nt	-21%	nt	?	-61*
Cc1ccc(Cn2nc3c(cc2=O)CCc2ccccc2-3)cc1	nt	35%	nt	14µM*	-10
O=C(Nc1cccc(Cl)c1)c1ccc(OC(=S)N2CCOCC2)cc1	-21%[46.1 µM]	9%	0%	13µM*	?
COc1ccc(N(C)S(=O)(=O)c2cccc(C(=O)OCC(=O)NCc3ccccc3OC)c2)cc1	-14%[46.1 µM]	-29%	?	-3%	8
CC(=O)N1CCN(c2ccc(NC(=O)c3ccc(C(C)(C)C)cc3)cc2)CC1	?	nt	?	?	-86*
c1nc(N2CCC3(CC2)OCCO3)c2c3c(sc2n1)CCCC3	-29%[46.1 µM]	0%	?	-25%	?
O=C(c1ccccc1)N1CCN(c2cc(Cl)nc3cc(-c4cccc(Cl)c4)nn23)CC1	nt	?	nt	nt	-10
O=S1(=O)c2ccccc2N(Cc2cccc(C(F)(F)F)c2)c2ccccc21	nt	?	-25%[46.1 µM]	nt	-15
COc1ccc(N(C)S(=O)(=O)c2ccc(C)cc2)c([N+](=O)[O-])c1	6%[46.1 µM]	-17%	13µM*	-7%	?
Cc1ccccc1C(=O)Nc1ccc2nc(Nc3cccc(C(F)(F)F)c3)cc(C)c2c1	nt	?	-24%[46.1 µM]	nt	-13
CC(NC(=O)CCNC(=O)N1CCn2c1nc1ccccc12)c1ccccc1 (configuration not stated)	nt	-20%	nt	19%	0
COc1ccc(C2c3[nH]c4ccccc4c3CCN2C(=O)c2ccc(=O)n(C)n2)c(F)c1 (configuration not stated)	?	34%	?	-1%	123
Cc1cc(NC(=O)CSc2nc3ccccc3c(=O)n2C2CCCC2)no1	?	-19%	?	-5%	-62*
CCCC(=O)NC(c1ccc(N(C)C)cc1)c1ccc2cccnc2c1O (configuration not stated)	?	1%	?	3.2µM*	-98*
CCOCN(C(=O)Cn1c(CC(C)C)nc2ccccc21)c1c(C)cccc1CC	?	-30%	-19%[46.1 µM]	nt	-62*
COc1ccccc1CN(C)C(=O)c1ccc(S(=O)(=O)NCc2ccco2)cc1	nt	14%	nt	-2%	-5
Cc1cnc(-n2ncc(C(=O)N(C)C3CCOC3)c2-c2cccs2)nc1-c1ccc(F)cc1 (configuration not stated)	nt	36%	nt	nt	nt
SMILES	Marburg entry inh	FMDV antiviral	LASV entry inh	HCV inh	HCMV inh
COC(=O)C/C=C/[C@@H](C)[C@H](O)c1ccccc1Br	-29%[14.2 µM]	nt	nt	nt	nt
C=C(C)COc1ccc(-c2ncncc2-c2ccccc2OC)c(O)c1	?	?	-19%[46.1 µM]	?	-69*
CC(C(=O)OCC(=O)N(C)C1(C#N)CCCCC1)N1C(=O)c2ccccc2C1=O (configuration not stated)	nt	-24%	nt	16%	-13
C/C(=C\c1cccs1)C(=O)c1c(C)cc(C)[nH]c1=O	nt	44%	nt	11%	-12
O=C(COc1ccc2c(c1)OCO2)Nc1nncs1	-4%[46.1 µM]	0%	7%[46.1 µM]	20%	-38
CCc1nnc(NC(=O)CSC(=S)N2CCOCC2)s1	nt	-3%	nt	18%	-98*
CCN(CC)c1ccc(/C=N/Nc2nc(C)cc(C)n2)cc1	10µM*	9%	?	?	?
N#Cc1ccccc1OC[C@H](O)CNCCNC(=O)Nc1ccccc1	nt	-3%	nt	nt	nt
CC[C@@H](O)C[C@H]1CCC[C@@]2(C[C@@H]3OC(=O)/C=C/[C@@](C)(O)[C@@H](O)[C@H](C)[C@@H](O)[C@H](OC4CCC(N(C)C)C(C)O4)[C@@H](O)[C@](C)(O)CCCCC/C=C/[C@@H]4CC(C)(C)O[C@@]4(O)C[C@H](O2)[C@H]3C)O1 (some centres not stated)	-25%	?	?	?	-97*
CCCCCCCCCCCCCCCC(=O)OC[C@H](COP(=O)([O-])OCC[N+](C)(C)C)OC(C)=O	nt	-1%[6.7 µM]	nt	nt	nt
COc1ccc(N2CCN(C(=O)CSc3ncnc4c3cnn4-c3ccccc3C)CC2)cc1	16%	?	1%	2%	-15
CCn1cc(/C=C/C(=O)Nc2ccn(Cc3c(F)c(F)cc(F)c3F)n2)cn1	?	-9%	5%	?	-70*
O=C1N=C(N2CCOCC2)S/C1=C\c1ccc(-c2ccccc2Cl)o1	?	9%	-1%	-11%	20
O=Cc1c(Sc2ccccc2)nc2ccccn2c1=O	?	?	?	-8%	43
CCOc1ccc(NCc2cccn2-c2nnc(N3CCC(C(=O)NCCCN4CC(C)CC(C)C4)CC3)s2)cc1 (configuration not stated)	?	0%	-30%	?	-85*
Cc1cc(CNC(=O)c2cnn(-c3ncc4c(n3)-c3ccccc3CC4)c2C2CC2)on1	nt	25%	nt	nt	nt
CC/C(=N/Nc1ccccc1)c1cnnc(-c2ccccc2)n1	1%	3%	15%	8.9µM*	?
